DAX1 inh-1: inhibitors of DAX1 repression of SF-1 activated StAR promoter | actives 1.1% (n = 370,000) | HEK293T StAR-luciferase reporter, SF-1/DAX-1 repression relief | inhibition, % at 6.8 µM;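 active means inhibition above the mean over all tested compounds plus 3 SD, cut at about 3.6% in these data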;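 further: 0% = DAX-1 cells with DMSO and 100% = cells lacking DAX-1 with DMSO; higher inhibition means more luminescence from relief of DAX-1 repression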
DAX1 inh-2: NR0B1 (DAX1) inhibition; actives 0.99% (n = 340,000); inhibition, % at 6.75 µM; AID 504766; HEK293 Gal4-DAX1 luciferase reporter, luminescence; P51843;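 active means inhibition above the mean over all tested compounds plus 3 SD, cut at about 4.2% in these data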;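 further: 0% = DAX1-transfected cells with DMSO and 100% = empty-vector control cells with DMSO; inhibition shows as a rise in luminescence from relieved DAX1 repression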
hcDAF12 agonist: activates DAF-12 receptor from parasite H. contortus; HEK293 hcDAF-12 lit1-tk-luc reporter, luminescence; 0% DMSO, 100% Δ7-dafachronic acid; activation, % at 6.8 µM; actives 1.4% (n = 370,000); AID 652067;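 active means activation above the mean of all tested compounds plus 3 SD, cut at about 5.5% in these data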;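 further: 100% = response to 3 µM Δ7-dafachronic acid high control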
hgDAF12 agonist: hgDAF-12 agonism, primary luciferase screen | actives 1.8% (n = 370,000) | activation, % at 6.8 µM | HEK293 GAL4-hgDAF12 UAS-luciferase reporter, agonist luminescence; normalized to butyrate control;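 active means activation above a cutoff set at the mean of all screened compounds plus 3 SD, cut at about 10% in these data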;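 further: 0% = DMSO wells and 100% = sodium butyrate wells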
ssDAF12 agonist: activators of S. stercoralis DAF-12 nuclear receptor; HEK293 ssDAF-12/GRIP1 lit1-tk-luc reporter, luminescence; % of 3 µM dafachronic acid response; activation, % at 6.8 µM; actives 1% (n = 370,000);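 active means activation above the mean over all tested compounds plus 3 SD, cut at about 0.9% in these data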;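 further: 0% = DMSO-only wells and 100% = 3 µM delta7-dafachronic acid wells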
LXR ag: LXR-beta agonism as hcDAF-12 counter-screen | 3,400 tested, under 10 active | HEK293 Gal4-LXR tk-luc reporter, luminescence, 24 h; normalized: DMSO 0%, positive control 100% | shares compounds with hcDAF12 agonist | activation, % at 6.8 µM;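 active means mean percent activation of the reporter above a cutoff set as the average over tested compounds plus their standard deviation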
Target sequence (P55055 whole entry, looked up, the tested form may be a part): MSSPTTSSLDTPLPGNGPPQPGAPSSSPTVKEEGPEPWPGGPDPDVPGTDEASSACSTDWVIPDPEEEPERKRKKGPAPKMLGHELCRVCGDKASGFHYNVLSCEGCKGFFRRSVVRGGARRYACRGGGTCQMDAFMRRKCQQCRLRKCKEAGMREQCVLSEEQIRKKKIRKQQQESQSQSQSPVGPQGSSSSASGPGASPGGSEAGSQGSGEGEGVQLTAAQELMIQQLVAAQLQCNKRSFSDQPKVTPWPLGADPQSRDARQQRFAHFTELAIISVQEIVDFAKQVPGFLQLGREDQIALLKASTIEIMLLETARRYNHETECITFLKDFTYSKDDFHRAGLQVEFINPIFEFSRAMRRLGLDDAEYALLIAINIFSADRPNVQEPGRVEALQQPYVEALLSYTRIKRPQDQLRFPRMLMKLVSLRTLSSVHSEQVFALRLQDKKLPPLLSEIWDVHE
hcDAF12 ag: hcDAF-12 agonism, confirmation assay. HEK293 hcDAF-12 lit1-tk-luc reporter, luminescence; % of Δ7-dafachronic acid response. shares compounds with hcDAF12 agonist. activation, % at 6.8 µM. actives 61% (n = 3,400);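 active means mean activation across triplicate tests above the threshold derived from the earlier primary screen, cut at about 5.5% in these data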;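 further: 0% = DMSO only wells and 100% = 3 µM Δ7-dafachronic acid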
Active calls of the source: *. This is a sample that favours compounds with a hit; in the whole collection about 4.1% have one here.

Cc1cc(NC(=O)c2cccs2)no1 was read as DAX1 inh-1 1, DAX1 inh-2 0, hcDAF12 agonist -2, hgDAF12 agonist 4 and ssDAF12 agonist -1.
Screening O=C(/C=C/Nc1cccc(F)c1)c1ccco1 returned DAX1 inh-1 3, DAX1 inh-2 3, hcDAF12 agonist 8.8*, hgDAF12 agonist 12*, ssDAF12 agonist 1.4*, LXR ag 1 and hcDAF12 ag 8.1*.
For Nc1ccccc1-c1nc2ccccc2s1 the results were DAX1 inh-1 3, DAX1 inh-2 2, hcDAF12 agonist 11*, hgDAF12 agonist 26*, ssDAF12 agonist 1.9*, LXR ag 1 and hcDAF12 ag 10*.
For COC(=O)C[C@@H]1CC[C@@H]2[C@@H](COc3ccc(NC(=O)c4ccc(F)cc4)cc3C(=O)N2C)O1 the results were DAX1 inh-1 -1, hcDAF12 agonist -1, hgDAF12 agonist 0 and ssDAF12 agonist -1.
O=c1cc(-c2ccco2)oc2ccccc12 was read as DAX1 inh-1 0, DAX1 inh-2 3, hcDAF12 agonist 0, hgDAF12 agonist 1 and ssDAF12 agonist -1.
c1cncc(-c2noc(-c3cccc4ccccc34)n2)c1 was read as DAX1 inh-1 0, DAX1 inh-2 2, hcDAF12 agonist 7.0*, hgDAF12 agonist 9, ssDAF12 agonist 1.2*, LXR ag 1 and hcDAF12 ag 16*.
`Cc1cc(/C(N)=N/OC(=O)c2cccc(Cl)c2)no1` gave DAX1 inh-1 1, hcDAF12 agonist 7.1*, hgDAF12 agonist 6, ssDAF12 agonist 1.5*, LXR ag 0 and hcDAF12 ag 2.
`O=C(Nc1cccc(Cl)c1)Nc1cccc(C(=O)O)c1` gave DAX1 inh-1 1, hcDAF12 agonist 1, hgDAF12 agonist 10 and ssDAF12 agonist 1.
For COc1ccc(-n2nc3cc(N)c(Br)cc3n2)cc1 the results were DAX1 inh-1 2, DAX1 inh-2 5.8*, hcDAF12 agonist 13*, hgDAF12 agonist 13*, ssDAF12 agonist 1.2*, LXR ag 1 and hcDAF12 ag 12*.
For CN1Cc2nnn(Cc3ccccc3)c2-c2cc(N3CCCCC3)ccc2S1(=O)=O the results were DAX1 inh-1 1, hcDAF12 agonist -2, hgDAF12 agonist -2 and ssDAF12 agonist -2.
Screening COCC1CCCN(C(=O)c2ccc3oc(CCCc4ccccc4)nc3c2)C1 (centres undefined) returned DAX1 inh-1 -2, DAX1 inh-2 -1, hcDAF12 agonist -3, hgDAF12 agonist -2 and ssDAF12 agonist -1.
Screening N#C/C(=C/c1ccc(N2CCOCC2)o1)c1nc2ccccc2[nH]1 returned DAX1 inh-1 2, DAX1 inh-2 3, hcDAF12 agonist 6.8*, hgDAF12 agonist 2, ssDAF12 agonist 1, LXR ag 2 and hcDAF12 ag 8.1*.
For Cc1cccc(NC(=O)CCS(=O)(=O)c2ccccc2)c1C the results were DAX1 inh-1 0, hcDAF12 agonist -1, hgDAF12 agonist 2 and ssDAF12 agonist -1.
Screening Cc1cc(O)ccc1N/C=C(\C#N)c1nc2ccccc2o1 returned DAX1 inh-1 1, DAX1 inh-2 0, hcDAF12 agonist 8.8*, hgDAF12 agonist 0, ssDAF12 agonist 0, LXR ag 0 and hcDAF12 ag 3.
`O=[N+]([O-])c1ccc(Cl)c(S(=O)(=O)Nc2ccc(-c3ccc(N4CCOCC4)nn3)cc2)c1` gave DAX1 inh-1 0, DAX1 inh-2 1, hcDAF12 agonist -1, hgDAF12 agonist 2 and ssDAF12 agonist -1.
CCOC(=O)[C@@H](NC(=O)[C@@H]1CC=C[C@@H]2CCN(Cc3ccc(Cl)cc3)C(=O)[C@@H]21)C(C)C was read as hcDAF12 agonist 0, hgDAF12 agonist -1 and ssDAF12 agonist -2.
Screening Fc1cccc(Cc2c(-c3cccc(Br)c3)nc3ccc(Br)cn23)c1 returned DAX1 inh-1 2, hcDAF12 agonist -1, hgDAF12 agonist 10 and ssDAF12 agonist 0.
CCOC(=O)c1nn(-c2ccc([N+](=O)[O-])cc2)cc1O was read as DAX1 inh-1 2, DAX1 inh-2 2, hcDAF12 agonist 0, hgDAF12 agonist 2 and ssDAF12 agonist -1.
CCCC(C)C(=O)NC1CCCCN(Cc2ccccc2C)C1=O (centres undefined) was read as DAX1 inh-1 0, hcDAF12 agonist -3, hgDAF12 agonist 2 and ssDAF12 agonist -1.
For Cc1ccccc1C(=O)O/N=C(\N)c1ccccc1 the results were DAX1 inh-1 3, DAX1 inh-2 4, hcDAF12 agonist 10*, hgDAF12 agonist 8, ssDAF12 agonist 0.9*, LXR ag 2 and hcDAF12 ag 25*.
For O=C(CN1CCc2ccccc2C1)c1cccs1 the results were DAX1 inh-1 1, DAX1 inh-2 0, hcDAF12 agonist 6.9*, hgDAF12 agonist 1, ssDAF12 agonist 1, LXR ag 0 and hcDAF12 ag 4.
For COc1ccccc1C(=O)NNC(=O)C1CC=CCC1 (centres undefined) the results were DAX1 inh-1 0, DAX1 inh-2 2, hcDAF12 agonist 7.2*, hgDAF12 agonist 3, ssDAF12 agonist 4.0*, LXR ag 0 and hcDAF12 ag 7.2*.
Screening COc1ccc(/C=C\c2nc(=O)c3ccccc3o2)cc1 returned DAX1 inh-1 4.2*, DAX1 inh-2 -1, hcDAF12 agonist 7.2*, hgDAF12 agonist 19*, ssDAF12 agonist 0, LXR ag 1 and hcDAF12 ag 11*.
Screening CN1/C(=C\C(=O)c2cccc([N+](=O)[O-])c2)Sc2ccccc21 returned DAX1 inh-1 1, DAX1 inh-2 0, hcDAF12 agonist 7.7*, hgDAF12 agonist 13*, ssDAF12 agonist 0, LXR ag 1 and hcDAF12 ag 5.9*.
For Cc1cccn2c(=O)c(/C=C(\C#N)S(=O)(=O)c3ccccc3)c(N3CCN(c4ccccc4)CC3)nc12 the results were DAX1 inh-1 1, DAX1 inh-2 0, hcDAF12 agonist 6.7*, hgDAF12 agonist 0, ssDAF12 agonist -1, LXR ag 0 and hcDAF12 ag 1.
Screening Nc1c(Cl)c(Cl)nc(C(=O)N/N=C/c2ccco2)c1Cl returned DAX1 inh-1 0, DAX1 inh-2 -1, hcDAF12 agonist 6.9*, hgDAF12 agonist 3, ssDAF12 agonist 0, LXR ag 0 and hcDAF12 ag 3.

High-throughput results (PubChem BioAssay)
